Rows were chosen to be rich in hits. Some 0.28% of all compounds tested hit in one or more screens of this group.
NPYLR7 ag: agonists of mosquito NPYLR7 receptor, primary screen, cell-based, Aedes aegypti, calcium fluorescence, mosquito biting behavior. HEK293T NPYLR7/Galpha15, GCaMP6s calcium fluorescence. activation, % at 10 µM. 270,000 compounds, 0.15% hits. AID 1259423, 2018; in the data active = activation above about 40%;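 also: 0% = vehicle and 100% = reference agonist at the receptor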
hcGAS lum: Primary biochemical luminescence assay for human cyclic GMP-AMP synthase inhibitors; Q8N884; recombinant h-cGAS, ATP depletion, Kinase-Glo luminescence; inhibition, % at 12.5 µM; 290,000 compounds, 0.081% hits; AID 1259398, 2018;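 also: 0% = vehicle reaction and 100% = reaction without DNA for no activity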
Target sequence (Q8N884 whole entry, looked up): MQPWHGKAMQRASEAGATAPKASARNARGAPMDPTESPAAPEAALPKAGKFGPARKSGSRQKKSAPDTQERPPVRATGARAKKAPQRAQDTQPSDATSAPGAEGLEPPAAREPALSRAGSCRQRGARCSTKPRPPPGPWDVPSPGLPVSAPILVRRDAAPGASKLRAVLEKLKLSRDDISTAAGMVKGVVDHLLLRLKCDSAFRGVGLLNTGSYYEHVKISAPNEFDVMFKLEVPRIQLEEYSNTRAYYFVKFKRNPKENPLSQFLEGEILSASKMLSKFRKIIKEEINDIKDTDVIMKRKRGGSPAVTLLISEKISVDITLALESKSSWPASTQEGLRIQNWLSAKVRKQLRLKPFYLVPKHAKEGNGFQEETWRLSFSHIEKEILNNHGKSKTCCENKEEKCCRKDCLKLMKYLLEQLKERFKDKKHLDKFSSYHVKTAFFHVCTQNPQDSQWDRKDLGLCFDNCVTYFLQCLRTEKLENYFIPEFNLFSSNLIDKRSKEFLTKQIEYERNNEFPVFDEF
mcGAS inh: cyclic GMP-AMP synthase inhibitors, mouse, primary biochemical chemiluminescence; Q8C6L5; recombinant cGAS, Kinase-Glo ATP depletion luminescence; inhibition, % at 12.5 µM; 160,000 compounds, 0.15% hits; AID 1259399, 2018;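 also: 0% = negative control wells and 100% = reference inhibitor with no enzyme activity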
* hit, by the source's call; nt = no result given; + = active, no number. Rule as the data show it, unless noted: active = inhibition above about 40%; inactive = the rest.

SMILES | NPYLR7 ag | hcGAS lum | mcGAS inh
COc1ccc(C(=O)N2CCC(Cc3ccc(C(F)(F)F)cc3)CC2)cc1OC | 1 | -7 | -7
Cc1cc(=O)[nH]c2n[nH]c(=S)n12 | -4 | 28 | nt
O=C1NC(=NC2CCCC2)SC1=Cc1cc([N+](=O)[O-])ccc1N1CCCC1 | -3 | -5 | nt
COCCCNCc1c(-c2ccc(F)cc2)noc1N1CCOCC1 | 46* | -3 | nt
O=C1N(CCO)CCCC12CCN(C(=O)C1(Cn3ccnc3)CC1)C2 (stereo unspecified) | nt | -14 | -5
Cc1c(C(=O)NCCC#N)sc(=O)n1Cc1ccc(Cl)c(Cl)c1 | 12 | -6 | nt
CCCOc1cc(Nc2ccc(NC(=O)Nc3ccccc3OCC)cc2)nc(C)n1 | 4 | -2 | -4
COc1ccc(/C=C2\Oc3c(ccc4c3CN(CC3CCCO3)CO4)C2=O)cc1 (stereo unspecified) | 64* | -1 | -6
Clc1cc(CNCc2ccco2)cc2c1OCCO2 | -3 | -4 | -8
COCCN(Cc1cccc(OC)c1)CC(O)COc1ccc(OC)cc1 (stereo unspecified) | 11 | -1 | -2
COCC(C)n1c(C)cc(C(=O)CSc2nc(C)nc3sc(C)c(C)c23)c1C (stereo unspecified) | 9 | -3 | nt
O=C(C1=NN(c2ccccc2)C2C(=O)N(c3ccccc3)C(=O)C12)c1ccccc1 (stereo unspecified) | 65* | -5 | -4
Cc1ccc(CC2(NC(=O)Cc3nn[nH]n3)CC2)cc1 | 2 | 3 | 3
COc1cc(-c2nc3n(n2)C(c2ccc(O)cc2)C(C(N)=O)=C(C)N3)cc(OC)c1OC (stereo unspecified) | 51* | -1 | nt
CC1(C)CC(c2[nH]cnc2-c2ccccc2)CCO1 (stereo unspecified) | 58* | 2 | nt
Cc1ccccc1C(=O)Nc1ccnn1C1CCN(C(=O)c2n[nH]c3c2CCC3)CC1 | 0 | -1 | -6
C(/C=C/CC=Nc1ccccc1)=Nc1ccccc1 | 66* | -5 | -7
CCN(CC)CCCNC(=O)c1nn2c(C(F)(F)F)cc(-c3cccs3)nc2c1Cl | -6 | -2 | -4
O=C1CCCCCN1CO | -6 | 83* | 3
CNC(=O)NC(=O)CCN1CC(c2ccccc2Cl)c2c([nH]c3ccccc23)C1C (stereo unspecified) | 41* | 1 | nt
COc1ccc(/C=C/C(=O)c2cc(O)ccc2O)cc1 | -6 | 2 | 53*
CCNC(=O)N(Cc1cc(Cl)ccc1OS(=O)(=O)c1ccc(F)cc1)C(C)CC (stereo unspecified) | 21 | -5 | -4
COc1ccc(OC)c(CN2CCCn3cccc3C2c2cccc(C(F)(F)F)c2)c1 (stereo unspecified) | -9 | -4 | -6
O=c1[nH]c2c(Br)c(Br)c(Br)cc2o1 | 12 | 35 | 66*
O=C(COC(=O)C=Cc1ccco1)COC(=O)C=Cc1ccco1 | -15 | 16 | nt
SMILES | NPYLR7 ag | hcGAS lum | mcGAS inh
N#Cc1c(SCc2ccccc2C(F)(F)F)sc2c(O)cc(=O)[nH]c12 | -1 | 6 | 63*
CSc1nnc2c(n1)OC(c1ccc(OC(=O)c3ccc(Br)cc3)cc1)Nc1ccccc1-2 (stereo unspecified) | 46* | -3 | -5
O=C(NCc1csc(-c2cnccn2)n1)[C@H]1Cc2ccccc2CN1 | 24 | -2 | -20
Nc1c(C=C2C=CC(=O)C=C2)c(=O)nc2sc(-c3ccccc3Cl)nn12 | -3 | 42* | nt
COc1ccc(C)cc1-n1c(Cn2ccnc2)nnc1SCC(=O)O | 13 | -4 | nt
CSCCC1CC(=O)Nc2c1cnn2Cc1cccnc1 (stereo unspecified) | nt | -8 | -12
NC(=O)C(=O)NCCC1CN(Cc2ccc3occc3c2)CCO1 (stereo unspecified) | 2 | -5 | nt
O=[N+]([O-])c1ccc2nc(C(F)(F)F)[nH]c2c1 | 12 | 41* | nt
Brc1ccsc1/C=C/c1cccs1 | -4 | -9 | nt
N#C/C(=C\c1ccc(O)c(O)c1)C(=O)c1ccc(O)c(O)c1 | 16 | 19 | 15
CCC[C@@H]1C[C@H](NC(C)=O)C[C@H](C2CCCCC2)O1 | nt | -3 | nt
COc1ccc2c(c1)CC(=O)NCC2 | 4 | -9 | nt
C=c1c(C#N)c2[nH]c(N)c(C#N)c(C)c-2/c1=C\c1ccc(C(=O)OC)cc1 | 7 | -4 | -1
Cc1ccc(/C=C2\SC(=S)N(CCC(=O)O)C2=O)cc1 | -3 | 4 | -1
CCOC(=O)C1=C(C)NC2=C(C(=O)C(C(=O)OC)C(C)C2)C1c1ccc(C)o1 (stereo unspecified) | 0 | -2 | nt
O=C(c1snc2c(=O)n(Cc3ccccc3)c(=O)[nH]c12)N1CCSCC1 | 65* | -2 | nt
O=C(O)c1cc2cc(Cl)ccc2[nH]1 | -7 | 6 | 9
CNc1cc(-c2ccc(CN)cn2)c2cc[nH]c2n1 | 24 | -2 | -10
CC(C)Oc1cccc(F)c1-c1ccc2ncnc(N3CCN(C)CC3)c2c1 | 3 | -4 | -15
CCN1CCc2c(sc(NC(=O)C3=COCCO3)c2-c2nc3ccccc3s2)C1 | 60* | 39 | nt
COC(=O)CCC(=O)c1ccc(Br)s1 | -3 | -6 | -4
CN(CCn1ccnc1)C(=O)CC(c1ccccc1)c1ccccc1Cl (stereo unspecified) | 3 | -8 | nt
CCCS(=O)(=O)N1CCN=C1SCc1cc(C)ccc1C | 9 | -8 | -7
COCC(=O)N1CCCC(C(=O)NC2CCCC[C@H]2NC(=O)c2ccccc2)C1 (stereo partly specified) | nt | -6 | -11
Cc1nc(CCNC(=O)c2cc(C(C)C)on2)sc1C | 0 | -4 | nt
SMILES | NPYLR7 ag | hcGAS lum | mcGAS inh
O=C(c1cn(Cc2ccc(F)cc2)nc1OCc1ccc(F)cc1)N1CCOCC1 | -6 | -3 | 0
COc1cc2c(C#N)c(N(CCO)CCO)nc(N)c2c(N)n1 | -4 | 56* | 3
COCC(=O)N1CCC(Oc2ccc(C(=O)N3CCCCO3)cc2)CC1 | 3 | -6 | nt
NC(=O)C1CCN(C(=O)CCN(CCc2ccccc2)C(=O)c2cnccn2)CC1 | 6 | + | nt
COc1cccc(N2C(=O)NC(=O)/C(=C/c3cn(C(C)=O)c4ccccc34)C2=O)c1 | -2 | 3 | 3
CCOC(=O)c1sc(NC(=O)c2cc(C)no2)nc1C | 6 | 0 | -4
COc1cc(C=CC(=O)c2ccc3c(c2)OCCO3)cc(Br)c1O | 145* | -10 | -6
COC(=O)c1ccc(/C=C2/SC(=S)N(C(C(=O)O)C(C)C)C2=O)cc1 (stereo unspecified) | -2 | -3 | -7
CCOc1ccc(CC(=O)Oc2coc(CSc3nc(C)cc(C)n3)cc2=O)cc1 | -16 | 0 | 63*
O=C1CCCC2Nc3ncnc(Cl)c3OC12 (stereo unspecified) | 77* | 6 | nt
NC(=O)c1cnc(Sc2ccc3[nH]c(=O)oc3c2)c(Cl)c1 | 16 | -8 | -15
Nc1ncnc2c1ncn2C1OC(COP(=O)(O)OP(=O)(O)OP(=O)(O)OP(=O)(O)OCC2OC(n3cnc4c(N)ncnc43)C(O)C2O)C(O)C1O (stereo unspecified) | 20 | 2 | -1
Cc1ccc(CN(CC(O)Cc2ccccc2)CC2CCCO2)s1 (stereo unspecified) | 29 | -11 | -4
